Structures are written as SMILES. Results filed as inconclusive are left out. Entries that show only a call come without a potency. Activity calls are given as the source filed them. Calls follow the shape of the dose curve; as a rule, active = well fitted cell-killing curve with a large enough effect; inconclusive = small, poorly fitted or top-dose-only effect; inactive = flat fitted curve, though single readings scatter.
Potency is read from the fitted curve at half-maximal effect.

A short description of the assay: Quantitative highthroughput screen to assess conditional lethalithy of NOMO1 cells grown in RPMI1640 with dialyzed fetal bovine serum (RPMI+ds) (AID 1963877). Also: nearly all actives have a fitted effect of over 30% in size. To be noted: NOMO1 in RPMI+dialyzed FBS viability, ATP luminescence, 48 h; series mostly up to 45.8 µM. From the text:
Assay Provider: Jason Cantor Ph.D.
Department of Biochemistry
University of Wisconsin-Madison, Madison, WI, USA
Chemical screening studies have identified drug sensitivities across hundreds of cancer cell lines but most putative therapeutics fail to translate. Discovery and development of drug candidates in models that more accurately reflect nutrient levels in human blood is a major challenge. Here we performed high-throughput screens in conventional versus Human Plasma-Like Medium (HPLM) to identify compounds that were "missed" when screening using the artificial culture condition. Sets of conditional anticancer compounds spanned phases of clinical development and included non-oncology drugs were assessed. […] We also traced conditional phenotypes for several chemotherapeutics to availability of HPLM-specific metabolites and confirmed others for compounds whose reported targets are encoded by nonessential genes. Our findings establish generalizable strategies for exploiting conditional lethality in HPLM to reveal therapeutic candidates and mechanisms of action in cancer cells.
Described herein are the results of each viability screens against three cell lines: NOMO1 (an acute myeloid leukemia cell line); P12-Ichikawa (a T-cell acute lymphoblastic leukemia); and SEM (a B-cell ALL). Each assay was screened using 3 different cell culture media: homemade human plasma-Like medium with 10% dialyzed fetal bovine serum (HPLM+ds); RPMI1640 with 10% untreated FBS and 5mM glucose (RPMI+s); and RPMI1640 with 10% dialyzed fetal bovine serum and 5 mM glucose (RPMI+ds).
PROTOCOL TABLE (as described by Inglese J, Shamu CE and Guy RK. 2007)
SEQUENCE No. (e.g., 1, 2, 3, etc.); […] (e.g., Cells, Incubation, Reagent, etc.); VALUE and DESCRIPTION.
1; Cells; 5 uL; white, solid bottom 1536-well Greiner assay plate.
2; Compounds; 23 nL; Kalypsis pin tool (Wako USA) equipped with a 1536-well pin head to transfer to the assay plates.
3; Incubation; 48 hours; 37C incubation.
4; Reagent; 3 uL; CellTiter Glo (Promega).
5; Incubation; 5 min, room temperature
6; Detection; Luminescence, Viewlux PerkinElmer.
NOTES (numbers refer to Sequence numbers above)
1. Briefly, 5 ul of cell reagent was dispensed using a Multidrop Combi Dispenser. The NOMO1 and SEM cells were plated at 500 cells/well and the P12-Ichikawa line at 1000 cells/well.
2. After seeding the cells, 23 nL of MIPE 4.1 library compounds (in DMSO) were added to each plate using a Kalypsys 1536 Pintool dispenser. Bortezomib at final concentration of […] and DMSO were added to each plate as positive and negative controls respectively. For each screen, MIPE 4.1 compounds were added over an eleven-point concentration range […] in 3-fold dilutions.
3. Each plate was covered with a stainless steel gasketed lid to prevent evaporation and incubated for 48 hour at 37C, 95% relative humidity, and 5% CO2.
4-5. Three microliter CellTilter-GloTM luminescent substrate mix (Promega) reagent was added to the assay plate and incubated at room temperature for 5 min.
6. The luminescence signal was measured using a ViewLux (PerkinElmer) multiplate reader with a 2 second exposure time per plate. Data for each compound were normalized as percent viability such that measurements for DMSO and the empty well controls in each plate were defined as 100% and 0%, respectively.
On to `c1ccc2c(Oc3nc(Nc4ccc(N5CCOCC5)cc4)c4ncn(C5CCCCC5)c4n3)cccc2c1`, for which the Potency result is “inactive”.

In the case of `O=C(C=CC#Cc1cccc(NS(=O)(=O)c2ccccc2)c1)NO`, the Potency is 3.32 µM (active). To `Cc1cc2c(cc1C1(c3ccc(C(=O)O)cn3)CC1)C(C)(C)CCC2(C)C` belongs “inactive”. To `CCN(CC)CCCC(C)Nc1nc(C)cc(Nc2ccc3nc(C)cc(N)c3c2)n1` (stereo not given) belongs “inactive”; to `CN1C(=O)C(Cc2c[nH]c3ccccc23)NC1=S` (stereo not given), “inactive”.

As for `Cc1ccc(C2=Nc3ccc(Cl)cc3OC2)cc1`, the Potency result was “inactive”. To `CCCCCN(CCC12CC3CC(CC(C3)C1)C2)C(=O)NCCCc1ccncc1` belongs “inactive”; to `CC1(C)C(=O)N(CCN2CCC(C(=O)c3ccc(F)cc3)CC2)c2ccccc21`, 18.7 µM (active). `CC(C)(Sc1ccc(CCN(CCCCC2CCCCC2)C(=O)NC2CCCCC2)cc1)C(=O)O`: the Potency entry was “inactive”. To `CCN[C@H]1C[C@H](C)S(=O)(=O)c2sc(S(N)(=O)=O)cc21` belongs “inactive”.

As to `CC(C)(C(=O)NCC(F)(F)C(F)(F)F)C(=O)N[C@@H]1C(=O)Nc2ccccc2-c2ccccc21`, the Potency was 1.87 µM (active).

On to `Nc1nc(Nc2ccc(S(N)(=O)=O)cc2)nn1C(=O)c1c(F)cccc1F`, for which the Potency was 16.6 µM (active).

Consider `CC(C)(N)C(=O)N[C@H](COCc1ccccc1)C(=O)N1CCC2(CC1)CN(S(C)(=O)=O)c1ccccc12`, for which the Potency is 10.5 µM (active). To `CC(C)c1cnn2c(NCc3ccccc3)cc(N[C@@H](CO)[C@H](O)CO)nc12` belongs 0.743 µM (active).

Regarding `NC1(Cc2ccc(Cl)cc2)CCN(c2ncnc3[nH]ccc23)CC1`, the Potency is 9.35 µM (active). The entry for `COc1ccc(-c2cc(=O)c3c(O)cc(O[C@@H]4O[C@H](CO[C@@H]5O[C@@H](C)[C@H](O)[C@@H](O)[C@@H]5O)[C@@H](O)[C@H](O)[C@@H]4O)cc3o2)cc1O` is “inactive”; for `CC(C)(C)OC(=O)Nc1ccc(-c2cc(C(=O)NCCCCCCC(=O)NO)no2)cc1` it is 9.35 µM (active); for `C=C(C)[C@@H]1CC[C@]2(C)CC[C@]3(C)[C@H](CC[C@@H]4[C@@]5(C)CC[C@H](O)C(C)(C)[C@H]5CC[C@]43C)[C@@H]12` it is “inactive”. The entry for `CC1CCN(c2cc(N3CCN(C)CC3)ccc2NC(=O)c2cc(C#N)c[nH]2)CC1` is “inactive”; for `NS(=O)(=O)OC[C@@H]1C[C@@H](n2ccc3c(N[C@H]4CCc5ccccc54)ncnc32)C[C@H]1O` it is 0.526 µM (active). To `CC(C=CC=C(C)C=CC1=C(C)CCCC1(C)C)=CC=CC=C(C)C=CC=C(C)C=CC1=C(C)CCCC1(C)C` belongs “inactive”; to `Nc1ncnc2nc(-c3ccc(N4CCOCC4)nc3)cc(-c3cccc(Br)c3)c12`, “inactive”; to `NC[C@H]1O[C@H](O[C@@H]2[C@@H](O)[C@@H](O[C@H]3O[C@H](CO)[C@@H](O)[C@H](N)[C@@H]3O)[C@H](N)C[C@@H]2N)[C@H](O)[C@@H](O)[C@H]1O`, “inactive”. As to `CCOC(=O)c1c(CSc2ccccc2)n(C)c2cc(Br)c(O)c(CN(C)C)c12`, the Potency is 16.6 µM (active).

For `COc1ccc(C(C)=O)c(O)c1`, the Potency is 2.96 µM (active). The figure for `C=CC(=O)Nc1cc2c(Nc3ccc(F)c(Cl)c3)ncnc2cc1OCCCN1CCOCC1` is 2.96 µM (active); for `CNC(=O)c1ccc(Nc2ncc(C(F)(F)F)c(NCc3nccnc3N(C)S(C)(=O)=O)n2)cc1` it is “inactive”; for `C=CC(=O)Nc1cc2c(Nc3ccc(F)c(Cl)c3)ncnc2cc1C#CC(C)(C)N1CCN(C)CC1` it is 5.26 µM (active).

Turning to `Nc1cc(C(F)(F)F)c(-c2cc(N3CCOCC3)nc(N3CCOCC3)n2)cn1`, the Potency was 1.87 µM (active). On to `CC(C)(C#N)c1cc(Cn2cncn2)cc(C(C)(C)C#N)c1`, for which the Potency entry is “inactive”.

Turning to `O=C(CS(=O)Cc1ccco1)NCC=CCOc1cc(CN2CCCCC2)ccn1` (stereo not given), the Potency entry is “inactive”.

As for `O=c1cc(N2CCOCC2)oc2c(-c3cccc4c3sc3ccccc34)cccc12`, the Potency result is “inactive”. The entry for `O=C(Nc1ccccc1Br)N[C@@H]1CCN(c2ccc(C(F)(F)F)cn2)C1` is “inactive”.

Turning to `O=c1cc(-c2ccc(O)c(O)c2)oc2cc(O)cc(O)c12`, the Potency result is “inactive”.

Turning to `O=P(O)(O)C(O)(Cc1cccnc1)P(=O)(O)O`, the Potency result was “inactive”. Regarding `NC(N)=Nc1nc(CSCCC(N)=NS(N)(=O)=O)cs1`, the Potency result is “inactive”. Regarding `C[C@@]12C[C@@]3(O)O[C@@H](O1)[C@]1(COC(=O)c4ccccc4)[C@@H]3C[C@@]12O[C@@H]1O[C@H](CO)[C@@H](O)[C@H](O)[C@@H]1O`, the Potency result was “inactive”.

Take `O=C1Nc2ccc(I)cc2C1=Cc1cc(Br)c(O)c(Br)c1`: the Potency result is “inactive”. With `N#Cc1ccc(NC(=O)Nc2ccccc2Br)c2n[nH]nc12`, the Potency entry is “inactive”. To `CN(C)c1nc(Cc2ccc(NC(=O)c3ccc(C(F)(F)F)cc3)cc2)nc(N(C)C)c1CC(=O)O` belongs “inactive”.

The values are drawn from PubChem BioAssay (NCATS).
